From PubChem BioAssay (Tox21)
Records with an inconclusive call do not appear. The source made the active and inactive calls. Unless noted, the call rests on the fitted dose curve; in most records, active means well fitted curve in the direction sought with a large enough effect in the repeat runs; inconclusive means weak or mixed curves; inactive means no such curve, though single readings can be large; an effect the other way counts as inactive or inconclusive.

Tests used:
[1] = target: Estrogen receptor beta (Homo sapiens) (UniProt Q92731); test: qHTS assay to identify small molecule agonists of the estrogen receptor beta (ER-beta) signaling pathway (AID 1259377; active means well fitted activation curve with a large enough effect in the signal ratio in the repeat runs, not every such curve was filed as active; the % refers to the signal ratio)
Summary of the method: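 A UAS-controlled beta-lactamase reporter in ER-beta-UAS-bla HEK293T cells reports receptor activation. Compounds act for 16 hr at 37C in 2% charcoal-stripped serum, and a FRET substrate is read by fluorescence after 2 hours.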

[2] = target: Estrogen receptor beta (Homo sapiens) (UniProt Q92731); test: qHTS assay to identify small molecule antagonists of the estrogen receptor beta (ER-beta) signaling pathway (AID 1259378; active means well fitted inhibition curve with a large enough effect in the signal ratio in the repeat runs, not every such curve was filed as active; the % refers to the signal ratio)
Summary of the method: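 Antagonist mode: compounds added to beta-lactamase reporter HEK293T ER-beta-UAS cells stimulated with E2 (1nM final), 16 hr at 37C. LiveBLAzer B/G FRET substrate, 2 hours room temperature, fluorescence read-out.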

[3] = qHTS assay to identify small molecule agonists of the androgen receptor (AR) signaling pathway in the presence of an antagonist - cell viability counter screen (AID 1259379);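 further: MDA-kb2 human breast cancer cells carrying an MMTV luciferase reporter; series mostly up to about 92 µM; nearly all actives have a fitted effect of over 25% in size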
Summary of the method: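 In MDA-kb2 cells (human breast carcinoma, MMTV-luciferase), compounds at 15 concentrations plus 3.0uM nilutamide; 16 hr, 37C, 0% CO2; CellTiter-Fluor fluorescence read for viability.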

[4] = qHTS assay to identify small molecule agonists of the estrogen receptor beta (ER-beta) signaling pathway - cell viability counter screen (AID 1259380); further: nearly all actives have a fitted effect of over 30% in size
Summary of the method: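 Viability of ER-beta-UAS-bla HEK293T cells was determined by CellTiter-Glo luminescence following 16 hr treatment with test compounds at 37C.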

[5] = qHTS assay to identify small molecule antagonists of the estrogen receptor beta (ER-beta) signaling pathway - cell viability counter screen (AID 1259382);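 further: HEK293T cells carrying ER-beta-UAS-bla reporter stimulated with estradiol; series mostly up to about 92 µM; nearly all actives have a fitted effect of over 55% in size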
Summary of the method: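 Tox21 10K library tested in qHTS format on ER-beta-bla HEK293T cells stimulated with 1nM E2; 16 hr treatment at 37C. Same-well CellTiter-Glo luminescence served as the cell viability measure.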

[6] = qHTS assay to identify small molecule agonists or antagonists of the thyroid stimulating hormone receptor (TSHR) signaling pathway - wild type cell line counter screen (AID 1259384; calls by dose curve)
Summary of the method: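 Counter screen in untransfected Hek293: compounds (15-point titration, triplicate) plus phosphodiesterase inhibitor Ro20-1724 added after 18 h plating; 30 min RT. Intracellular cAMP via competitive d2/cryptate immunoassay, 1 h incubation.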

[7] = target: Thyrotropin receptor (Homo sapiens) (UniProt P16473); test: qHTS assay to identify small molecule antagonists of the thyroid stimulating hormone receptor (TSHR) signaling pathway (AID 1259385; calls by dose curve; further: nearly all actives have a fitted effect of over 20% in size)
Summary of the method: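 Antagonist mode: compound-treated TSHR-expressing HEK293 cells were stimulated with 1.5 ng/mL TSH (final) in presence of Ro20-1724 for 30 min at RT. HTRF cAMP detection after 1 h; each compound tested at 15 concentrations, triplicate.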

[8] = qHTS assay to identify small molecule agonists of the estrogen receptor alpha (ER-alpha) signaling pathway in the presence of an antagonist - cell viability counter screen (AID 1259386);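 further: series mostly up to about 92 µM; cells exposed to compounds for 22 h at 37 °C before the viability read; nearly all actives have a fitted effect of over 30% in size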
Summary of the method: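 Fluorescent CellTiter-Fluor viability signal from VM7Luc4E2 cells, with the reagent added during the final hour of a 22hr compound exposure at 37C in the presence of 10.0nM ICI-182,780.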

[9] = target: Progesterone receptor (Homo sapiens) (UniProt P06401); test: qHTS assay to identify small molecule agonists of the progesterone receptor (PR) signaling pathway (AID 1346784; calls by dose curve; further: nearly all actives have a fitted effect of over 30% in size)
Summary of the method: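 Agonist mode, quantitative HTS format in a HEK 293T line expressing a UAS-controlled beta-lactamase reporter; 16 hr compound exposure at 37C in 2% charcoal-stripped FBS, then LiveBLAzer B/G FRET fluorescence.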

[10] = target: Progesterone receptor (Homo sapiens) (UniProt P06401); test: qHTS assay to identify small molecule antagonists of the progesterone receptor (PR) signaling pathway (AID 1346795; active means well fitted inhibition curve with a large enough effect in the signal ratio in the repeat runs, not every such curve was filed as active; the % refers to the signal ratio)
Summary of the method: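 HEK293T PR-UAS-bla reporter cells in charcoal-stripped serum (2%) received compound after a 6 hr settling period, followed by R5020 agonist at 1 nM final; 16 hr incubation preceded the FRET substrate step and fluorescence measurement.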

[11] = qHTS assay to identify small molecule antagonists of the progesterone receptor (PR) signaling pathway - cell viability counter screen (AID 1346798); further: series mostly up to about 92 µM; nearly all actives have a fitted effect of over 50% in size
Summary of the method: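 Same-well multiplex: after 16 hr at 37C with compound and R5020 stimulation, HEK293T cells carrying a UAS-bla reporter received LiveBLAzer substrate (2 hr RT), then CellTiter-Glo (30 min RT) for luminescent viability.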

[12] = qHTS assay to identify small molecule agonists of the progesterone receptor (PR) signaling pathway - cell viability counter screen (AID 1346799; calls by dose curve; further: nearly all actives have a fitted effect of over 45% in size)
Summary of the method: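 Counter screen for cytotoxicity: compound-treated PR-UAS-bla HEK293T cells (16 hr, 37C, 5% CO2) were assayed with CellTiter-Glo, luminescence measured after 30 min at room temperature.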

[13] = qHTS assay to identify small molecule agonists of the TGF-beta/Smad signaling pathway - cell viability counter screen (AID 1346829); further: top concentration of the series differs between compounds; nearly all actives have a fitted effect of over 45% in size
Summary of the method: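 Same-well cytotoxicity: CellTiter-Glo added after the 2 hr room-temperature beta-lactamase substrate step, luminescence measured 30 min later; cells had 5 hr of compound at 37 C.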

[14] = qHTS assay to identify small molecule agonists of the TGF-beta/Smad signaling pathway (AID 1346859; active means well fitted activation curve with a large enough effect in the signal ratio in the repeat runs, not every such curve was filed as active; the % refers to the signal ratio; further: series mostly up to about 77 µM)
Summary of the method: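 Smad-responsive beta-lactamase reporter cells (HEK 293T) received compounds from DMSO stocks after overnight attachment, were incubated 5 hr, then treated 2 hr with FRET substrate before dual-emission fluorescence measurement (405 nm excitation).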

[15] = target: Thyrotropin-releasing hormone receptor (Homo sapiens) (UniProt P34981); test: qHTS assay to identify small molecule antagonists of the thyrotropin-releasing hormone receptor (TRHR) signaling pathway (AID 1346877; active means well fitted inhibition curve with a large enough effect in the repeat runs, not every such curve was filed as active; further: series mostly up to about 51 µM)
Summary of the method: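 In this cell-based calcium flux format, HEK293 cells expressing TRHR received test compound for 5 min before the agonist TRH (1 nM final). Dye loading lasted 2 h at 37 °C.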

[16] = target: Thyrotropin-releasing hormone receptor (Homo sapiens) (UniProt P34981); test: qHTS assay to identify small molecule agonists of the thyrotropin-releasing hormone receptor (TRHR) signaling pathway (AID 1346891; calls by dose curve; further: series mostly up to about 58 µM)
Summary of the method: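 Agonist-mode calcium mobilisation screen: TRHR-transfected HEK293 cells cultured overnight (18 h), dye-loaded for 2 h at 37 °C, exposed to compounds, and monitored by fluorescence for 3 min.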

[17] = Human pregnane X receptor (PXR) small molecule agonists, qHTS cell viability counter screen (AID 1346977); further: nearly all actives have a fitted effect of over 50% in size
Summary of the method: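 Measures live-cell protease fluorescence (CellTiter-Fluor) in PXR-Luc HepG2 cells treated 24hr with compounds at 37C. Cells had 5hr to attach before pin transfer of DMSO solutions.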

[18] = target: Androgen receptor (Homo sapiens) (UniProt P10275); test: qHTS assay to identify small molecule agonists of the androgen receptor (AR) signaling pathway in the presence of an antagonist (AID 1259381; calls by dose curve; further: nearly all actives have a fitted effect of over 15% in size)
Summary of the method: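 Here, 15-concentration compound series were pin-transferred onto MDA-kb2 MMTV-luciferase cells already dosed with nilutamide (3.0uM final). After 16hr at 37C, ONE-Glo was added and luminescence read 30min later at room temperature.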

[19] = target: Estrogen receptor (Homo sapiens) (UniProt P03372); test: qHTS assay to identify small molecule agonists of the estrogen receptor alpha (ER-alpha) signaling pathway in the presence of an antagonist (AID 1259383; calls by dose curve; further: top concentration of the series differs between compounds; nearly all actives have a fitted effect of over 15% in size)
Summary of the method: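 In VM7Luc4E2 cells, 4,000 per well, compounds at 15 concentrations were co-incubated 22hr at 37C with 10.0nM final ICI-182,780. Luminescence from the stably transfected 4×ERE-luciferase reporter was recorded 30min after ONE-Glo addition.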

[20] = qHTS assay to identify small molecule antagonists of the TGF-beta/Smad signaling pathway - cell viability counter screen (AID 1346824); further: nearly all actives have a fitted effect of over 50% in size
Summary of the method: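 Cytotoxicity counter-screen run in the same wells as the beta-lactamase Smad reporter read: CellTiter-Glo luminescence after 30 min at room temperature. HEK 293T SBE-bla cells had 5 hr compound exposure at 37 C with TGF-beta1 (0.25 ng/mL stock).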

Measured: Potency

Chain of Progesterone receptor (Homo sapiens) (P06401 whole entry, looked up): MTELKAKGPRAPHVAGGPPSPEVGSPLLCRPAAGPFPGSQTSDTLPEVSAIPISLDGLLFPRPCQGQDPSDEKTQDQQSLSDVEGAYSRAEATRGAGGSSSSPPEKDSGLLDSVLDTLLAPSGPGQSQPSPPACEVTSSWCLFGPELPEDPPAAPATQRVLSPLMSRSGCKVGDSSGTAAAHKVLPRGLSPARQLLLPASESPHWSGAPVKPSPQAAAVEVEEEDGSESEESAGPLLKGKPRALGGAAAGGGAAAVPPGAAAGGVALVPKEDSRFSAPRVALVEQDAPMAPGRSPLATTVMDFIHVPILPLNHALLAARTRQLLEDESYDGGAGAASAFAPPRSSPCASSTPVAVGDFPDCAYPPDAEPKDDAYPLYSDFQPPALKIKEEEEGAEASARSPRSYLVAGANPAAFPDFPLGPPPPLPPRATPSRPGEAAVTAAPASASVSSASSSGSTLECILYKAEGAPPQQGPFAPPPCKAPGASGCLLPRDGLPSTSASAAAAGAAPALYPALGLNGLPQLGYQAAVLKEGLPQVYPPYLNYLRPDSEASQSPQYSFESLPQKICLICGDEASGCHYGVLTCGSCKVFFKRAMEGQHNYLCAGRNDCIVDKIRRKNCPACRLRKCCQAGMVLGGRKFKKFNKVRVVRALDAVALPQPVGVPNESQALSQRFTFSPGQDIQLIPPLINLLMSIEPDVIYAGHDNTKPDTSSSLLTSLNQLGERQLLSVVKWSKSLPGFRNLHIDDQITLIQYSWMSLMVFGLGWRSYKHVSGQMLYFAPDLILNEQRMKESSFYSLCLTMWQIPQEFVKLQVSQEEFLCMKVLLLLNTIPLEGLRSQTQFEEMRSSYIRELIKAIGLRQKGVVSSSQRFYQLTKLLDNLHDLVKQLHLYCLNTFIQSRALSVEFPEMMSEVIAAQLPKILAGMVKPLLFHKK
Chain of Thyrotropin-releasing hormone receptor (Homo sapiens) (P34981 whole entry, looked up): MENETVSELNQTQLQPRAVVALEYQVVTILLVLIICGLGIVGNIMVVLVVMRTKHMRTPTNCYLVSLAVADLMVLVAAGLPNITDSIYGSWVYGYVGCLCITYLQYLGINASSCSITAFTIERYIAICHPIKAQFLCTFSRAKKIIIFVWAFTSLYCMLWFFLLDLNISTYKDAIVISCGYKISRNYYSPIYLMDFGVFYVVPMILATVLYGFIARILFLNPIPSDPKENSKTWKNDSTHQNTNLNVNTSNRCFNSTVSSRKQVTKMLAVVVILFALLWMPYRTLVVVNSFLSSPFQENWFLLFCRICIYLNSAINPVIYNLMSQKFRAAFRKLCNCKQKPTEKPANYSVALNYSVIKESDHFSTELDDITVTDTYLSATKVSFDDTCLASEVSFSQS
Chain of Thyrotropin receptor (Homo sapiens) (P16473 whole entry, looked up): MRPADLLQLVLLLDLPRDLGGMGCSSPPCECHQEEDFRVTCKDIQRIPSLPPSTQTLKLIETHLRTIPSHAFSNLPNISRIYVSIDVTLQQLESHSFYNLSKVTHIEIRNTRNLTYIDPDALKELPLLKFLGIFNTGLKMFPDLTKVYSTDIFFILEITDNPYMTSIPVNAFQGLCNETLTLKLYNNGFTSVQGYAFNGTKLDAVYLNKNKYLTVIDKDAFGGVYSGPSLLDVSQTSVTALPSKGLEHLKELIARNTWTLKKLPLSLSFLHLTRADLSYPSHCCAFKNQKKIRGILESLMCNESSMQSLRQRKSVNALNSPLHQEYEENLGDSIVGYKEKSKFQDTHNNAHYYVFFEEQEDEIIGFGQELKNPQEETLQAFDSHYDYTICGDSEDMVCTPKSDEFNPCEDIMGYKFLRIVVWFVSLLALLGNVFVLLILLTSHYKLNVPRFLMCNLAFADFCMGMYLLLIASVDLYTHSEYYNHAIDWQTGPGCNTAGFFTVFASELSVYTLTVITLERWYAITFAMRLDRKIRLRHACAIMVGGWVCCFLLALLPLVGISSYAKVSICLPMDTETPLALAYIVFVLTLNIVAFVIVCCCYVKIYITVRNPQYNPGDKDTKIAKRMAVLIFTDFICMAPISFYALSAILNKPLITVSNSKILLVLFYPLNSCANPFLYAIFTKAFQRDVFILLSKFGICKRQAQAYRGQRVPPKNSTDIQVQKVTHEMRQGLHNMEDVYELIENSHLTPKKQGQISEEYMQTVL
Chain of Estrogen receptor (Homo sapiens) (P03372 whole entry, looked up): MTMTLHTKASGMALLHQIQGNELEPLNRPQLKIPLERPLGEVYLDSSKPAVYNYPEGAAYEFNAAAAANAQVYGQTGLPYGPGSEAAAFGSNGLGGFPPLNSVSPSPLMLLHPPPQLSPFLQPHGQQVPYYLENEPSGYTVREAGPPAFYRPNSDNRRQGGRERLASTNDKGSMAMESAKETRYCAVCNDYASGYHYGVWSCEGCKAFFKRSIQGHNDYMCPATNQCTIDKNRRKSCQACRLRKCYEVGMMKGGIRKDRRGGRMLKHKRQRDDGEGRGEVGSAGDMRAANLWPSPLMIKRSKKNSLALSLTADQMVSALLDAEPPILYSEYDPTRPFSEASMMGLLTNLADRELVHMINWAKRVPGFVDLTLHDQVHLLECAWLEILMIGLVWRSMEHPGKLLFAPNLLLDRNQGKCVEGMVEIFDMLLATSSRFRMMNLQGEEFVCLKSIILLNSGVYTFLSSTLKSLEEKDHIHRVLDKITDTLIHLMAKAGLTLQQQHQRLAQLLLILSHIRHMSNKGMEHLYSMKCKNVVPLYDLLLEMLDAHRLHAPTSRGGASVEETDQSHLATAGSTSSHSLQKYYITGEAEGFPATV
Chain of Androgen receptor (Homo sapiens) (P10275 whole entry, looked up): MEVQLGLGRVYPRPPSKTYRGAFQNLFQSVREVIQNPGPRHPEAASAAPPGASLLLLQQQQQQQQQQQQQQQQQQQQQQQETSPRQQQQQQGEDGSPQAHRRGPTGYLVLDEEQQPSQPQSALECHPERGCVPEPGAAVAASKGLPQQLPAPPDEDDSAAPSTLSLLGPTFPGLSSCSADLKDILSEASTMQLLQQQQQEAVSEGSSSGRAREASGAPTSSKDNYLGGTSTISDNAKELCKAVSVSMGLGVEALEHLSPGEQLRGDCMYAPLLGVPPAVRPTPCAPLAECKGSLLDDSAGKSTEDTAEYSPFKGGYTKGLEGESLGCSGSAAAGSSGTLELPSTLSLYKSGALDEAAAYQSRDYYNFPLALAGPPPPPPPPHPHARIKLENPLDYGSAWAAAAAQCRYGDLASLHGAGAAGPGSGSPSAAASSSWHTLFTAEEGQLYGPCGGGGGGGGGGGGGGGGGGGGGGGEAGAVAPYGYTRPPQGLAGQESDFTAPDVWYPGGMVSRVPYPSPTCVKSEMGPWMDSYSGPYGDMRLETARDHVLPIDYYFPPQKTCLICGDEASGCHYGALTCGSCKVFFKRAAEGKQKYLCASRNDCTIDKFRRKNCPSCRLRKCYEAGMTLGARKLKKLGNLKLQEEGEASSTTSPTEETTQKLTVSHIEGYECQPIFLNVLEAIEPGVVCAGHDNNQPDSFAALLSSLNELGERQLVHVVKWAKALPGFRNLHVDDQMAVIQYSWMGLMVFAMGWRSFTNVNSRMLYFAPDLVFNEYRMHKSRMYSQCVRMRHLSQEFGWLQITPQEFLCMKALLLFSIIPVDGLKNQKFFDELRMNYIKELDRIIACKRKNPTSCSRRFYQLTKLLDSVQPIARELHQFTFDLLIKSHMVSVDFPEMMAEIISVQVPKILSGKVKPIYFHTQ
Chain of Estrogen receptor beta (Homo sapiens) (Q92731 whole entry, looked up): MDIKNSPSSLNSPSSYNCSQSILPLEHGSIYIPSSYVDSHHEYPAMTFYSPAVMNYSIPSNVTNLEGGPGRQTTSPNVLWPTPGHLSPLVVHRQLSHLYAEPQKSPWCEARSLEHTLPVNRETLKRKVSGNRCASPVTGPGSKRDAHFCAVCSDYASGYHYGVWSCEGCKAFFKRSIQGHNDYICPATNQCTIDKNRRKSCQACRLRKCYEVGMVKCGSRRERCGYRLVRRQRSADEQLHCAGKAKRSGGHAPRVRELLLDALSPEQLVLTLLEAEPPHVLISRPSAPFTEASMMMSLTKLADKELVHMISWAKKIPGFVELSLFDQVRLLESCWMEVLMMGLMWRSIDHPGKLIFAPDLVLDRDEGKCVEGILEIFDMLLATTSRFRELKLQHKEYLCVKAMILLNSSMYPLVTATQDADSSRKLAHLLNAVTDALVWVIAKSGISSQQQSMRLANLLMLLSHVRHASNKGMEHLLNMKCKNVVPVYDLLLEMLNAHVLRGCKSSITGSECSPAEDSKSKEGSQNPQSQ

CNNCc1ccc(C(=O)NC(C)C)cc1
not listed: [18] | [19] | [20]
inactive: all other assays above

CN(C)CCOC(c1ccccc1)c1ccccc1
inactive: all assays above

CCCCC1(COC(=O)CCC(=O)O)C(=O)N(c2ccccc2)N(c2ccccc2)C1=O
not listed: [1] | [2]
inactive: all other assays above

CCCc1cc(=O)[nH]c(=S)[nH]1
not listed: [1] | [2] | [18]
inactive: all other assays above

NC(CO)(CO)CO
not listed: [1] | [2] | [18]
inactive: all other assays above

CN(C)C(=O)Nc1ccc(Cl)c(Cl)c1
not listed: [1] | [2]
inactive: all other assays above

CN1[C@@H]2CC(OC(=O)[C@H](CO)c3ccccc3)C[C@H]1[C@@H]1O[C@@H]12 (stereo partly specified)
not listed: [1] | [2] | [15] | [16] | [18] | [20]
inactive: all other assays above
